Source: PubChem BioAssay (EPA / NIEHS)
The source made the active and inactive calls. How the source made its calls: active means hit-call score of the fitted dose curve at least 0.9, where 1 is the maximum; inactive means score below 0.9.

Experiments:
[1] = ATG_CRE_CIS: Attagene CIS-FACTORIAL HepG2 Assay for human cAMP Responsive Element (CRE) binding protein 3 (AID 2282926); conditions: HepG2 CRE cis-reporter, Attagene multiplexed mRNA; actives raise or lower the signal
How it was run: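 HepG2 cells transiently transfected with a multiplexed reporter library (CRE-driven unit among them) were dosed for 24 h. Reporter mRNA was quantified by RT-PCR, fluorescent labelling, HpaI digestion and capillary electrophoresis, with bidirectional fitting against DMSO baseline.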

[2] = ATG_DR4_LXR_CIS: Attagene CIS-FACTORIAL HepG2 Assay for human Liver X Receptor (LXR), DR4 submotif (AID 2282929); conditions: HepG2 Attagene DR4 cis-reporter, mRNA transcription; actives raise or lower the signal
How it was run: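 Transiently transfected HepG2 liver cells; cis-regulated reporters; 24 h dosing. RT-PCR plus CE read-out of reporter mRNA. DMSO baseline, bidirectional curve fitting.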

[3] = ATG_AP_2_CIS: Attagene CIS-FACTORIAL HepG2 Assay for human Activator Protein 2 (AP-2) (AID 2282932); conditions: HepG2 AP-2 cis-reporter, Attagene transcription factor profiling; actives raise or lower the signal
How it was run: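 Step one: transient transfection of HepG2 with reporter transcription units. Step two: 24 h chemical exposure. Step three: RNA extraction, RT-PCR, labelled fragment analysis by capillary electrophoresis; DMSO serves as baseline.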

[4] = ATG_BRE_CIS: Attagene CIS-FACTORIAL HepG2 Assay for human Bone Morphogenetic Protein (BMP) Response Element (BRE) (AID 2282933); conditions: HepG2 BMP response element reporter, Attagene transcription factor profiling; actives raise or lower the signal
How it was run: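 Endogenous transcription factor activity read in transiently transfected HepG2 cells after 24 h chemical exposure. Bidirectional curve fitting against DMSO; readout is reporter transcript level by RT-PCR with capillary electrophoresis of labelled products.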

[5] = target: Transcription factor E2F1 (Homo sapiens) (UniProt Q01094); assay: ATG_E2F_CIS: Attagene CIS-FACTORIAL HepG2 Assay for human E2F Transcription Factor 1 (AID 2282935); conditions: HepG2 Attagene cis-reporter, E2F reporter RNA transcripts; actives raise or lower the signal
How it was run: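 Total RNA from 24 h-treated, reporter-transfected HepG2 cells undergoes DNase I treatment, oligo(dT) reverse transcription, PCR and 6-FAM primer extension before capillary electrophoresis.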

[6] = ATG_E_Box_CIS: Attagene CIS-FACTORIAL HepG2 Assay for human Enhancer Box (E-box) (AID 2282936); conditions: HepG2 E-box cis-reporter transcription, actives raise or lower the signal
How it was run: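 DMSO served as negative control and baseline for bidirectional fitting. Human hepatoma HepG2 cells, transiently transfected with cis-reporter constructs, were dosed 24 h; reporter mRNA read by RT-PCR and capillary electrophoresis.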

[7] = ATG_M_19_CIS: Attagene CIS-FACTORIAL HepG2 Assay for M19 Transcription Factor (Internal Marker) (AID 2282939); conditions: HepG2 Attagene CIS-FACTORIAL M19 internal marker reporter; actives raise or lower the signal
How it was run: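 Internal marker readout, fitted in both directions against DMSO, from HepG2 cells carrying transfected cis-element reporter constructs; RT-PCR and capillary electrophoresis of reporter mRNA after 24 h exposure.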

[8] = ATG_Ets_CIS: Attagene CIS-FACTORIAL HepG2 Assay for human Erythroblast Transformation Specific (ETS) (AID 2282941); conditions: HepG2 ETS cis-reporter transcription, actives raise or lower the signal
How it was run: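 HepG2 cells transiently transfected with cis-promoter reporter transcription units were dosed for 24 h; reporter mRNA was measured by RT-PCR, 6-FAM primer extension, HpaI digestion and capillary electrophoresis, with bidirectional fitting against DMSO baseline.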

[9] = target: Hepatocyte nuclear factor 3-beta (Homo sapiens) (UniProt Q9Y261); assay: ATG_FoxA2_CIS: Attagene CIS-FACTORIAL HepG2 Assay for human Forkhead box A2 (FOXA2) (AID 2282942); conditions: HepG2 cis-reporter transcription factor activity, 24 h; actives raise or lower the signal
How it was run: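 Multiplexed cis-element reporter assay in transiently transfected HepG2. Twenty-four hours post-dosing, RNA was reverse-transcribed, amplified, FAM-labelled, HpaI-digested and separated by CE. Activity gain or loss relative to DMSO.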

[10] = ATG_FoxO_CIS: Attagene CIS-FACTORIAL HepG2 Assay for human Forkhead box O (FoxO) (AID 2282943); conditions: HepG2 Attagene cis-reporter, FoxO element, mRNA; actives raise or lower the signal
How it was run: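 Human hepatoma HepG2 cells carry transiently introduced reporter transcription units controlled by cis promoter elements. Chemical treatment lasted 24 h, and mRNA signal was compared with DMSO.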

[11] = ATG_GATA_CIS: Attagene CIS-FACTORIAL HepG2 Assay for human GATA Binding Protein (AID 2282944); conditions: HepG2 GATA cis-element reporter, Attagene multiplex mRNA; actives raise or lower the signal
How it was run: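 Reporter transcripts from a GATA cis-regulated unit, among multiplexed reporters in transfected HepG2 cells, were measured by RT-PCR with capillary electrophoresis after 24 h dosing. Induction or loss scored relative to DMSO.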

[12] = ATG_M_32_CIS: Attagene CIS-FACTORIAL HepG2 Assay for M32 Transcription Factor (Internal Marker) (AID 2282949); conditions: HepG2 Attagene cis-factorial M32 reporter, mRNA; actives raise or lower the signal;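 further: background control marker of the multiplexed CIS panel rather than a real target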
How it was run: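 Internal background marker read-out: RT-PCR/capillary electrophoresis fluorescence of reporter transcripts from transiently transfected HepG2 cells after 24 h chemical exposure. Activity fitted bidirectionally relative to DMSO negative control.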

[13] = ATG_PXRE_CIS: Attagene CIS-FACTORIAL HepG2 Assay for human Pregnane X Receptor Element (PXRE) (AID 2282957); conditions: HepG2 Attagene CIS-FACTORIAL PXRE reporter, mRNA; actives raise or lower the signal
How it was run: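 HepG2 cells transiently transfected with cis-regulated multiple reporter transcription units; endogenous factor activity measured as reporter mRNA 24 h after dosing. RT-PCR, fluorescent primer extension, HpaI digestion, capillary electrophoresis; bidirectional fit versus DMSO baseline.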

[14] = ATG_Sox_CIS: Attagene CIS-FACTORIAL HepG2 Assay for human SRY-box transcription factor (SOX) (AID 2282960); conditions: HepG2 Attagene cis-factorial SOX reporter, mRNA; actives raise or lower the signal
How it was run: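 Fluorescence-labelled cDNA fragments from reporter transcripts, sized by CE, give the signal. Cells: HepG2, transiently transfected with cis-regulated reporter units. Exposure 24 h; DMSO negative control; bidirectional curve fitting.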

[15] = target: Transcription factor Sp1 (Homo sapiens) (UniProt P08047); assay: ATG_Sp1_CIS: Attagene CIS-FACTORIAL HepG2 Assay for human Specificity Protein 1 (Sp1) (AID 2282961); conditions: HepG2 Sp1 cis-reporter transcription, actives raise or lower the signal
How it was run: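 Chemicals are dosed onto HepG2 cells transfected with multiple cis-promoter reporter constructs, and after 24 h reporter RNA is reverse-transcribed, PCR-amplified and resolved by capillary electrophoresis for fluorescence quantitation; activity is scored up or down against DMSO.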

[16] = ATG_SREBP_CIS: Attagene CIS-FACTORIAL HepG2 Assay for human Sterol Regulatory Element Binding (SREBP) (AID 2282962); conditions: HepG2 Attagene cis-factorial SREBP reporter, mRNA; actives raise or lower the signal
How it was run: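 HepG2 cells transiently transfected with multiplexed cis-element reporter units report endogenous transcription factor activity. After 24 h of chemical exposure, reporter mRNA was quantified by RT-PCR, 6-FAM labelling, HpaI digestion and capillary electrophoresis; bidirectional fits used DMSO as baseline.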

[17] = target: Signal transducer and activator of transcription 3 (Homo sapiens) (UniProt P40763); assay: ATG_STAT3_CIS: Attagene CIS-FACTORIAL HepG2 Assay for human Signal Transducer and Activator of Transcription 3 (STAT3) (AID 2282963); conditions: HepG2, Attagene cis-factorial STAT3 reporter transcription; actives raise or lower the signal
How it was run: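 After a 24 h compound incubation, total RNA from MRTU-transfected HepG2 cells was converted to cDNA and reporter sequences PCR-amplified, labelled and profiled by capillary electrophoresis. Gain and loss of signal were referenced to DMSO.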

[18] = ATG_TA_CIS: Attagene CIS-FACTORIAL HepG2 Assay for human TA Basal Promoter (AID 2282964); conditions: HepG2 Attagene CIS-factorial TA basal promoter reporter; actives raise or lower the signal
How it was run: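 Background-control readout: TA basal promoter reporter mRNA, fitted in both directions relative to DMSO. Measured by RT-PCR and capillary electrophoresis 24 hours after treating HepG2 human liver cells transiently carrying multiplexed cis-regulated reporter constructs.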

[19] = ATG_TCF_b_cat_CIS: Attagene CIS-FACTORIAL HepG2 Assay for human T-Cell-Factor with beta-catenin (TCF/b-cat) (AID 2282965); conditions: HepG2 TCF/beta-catenin cis-reporter transcription, actives raise or lower the signal
How it was run: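 Measured: reporter mRNA in HepG2 transiently transfected with cis-promoter reporter units, 24 h after chemical addition. Fitting was bidirectional, DMSO as negative control.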

[20] = ATG_TGFb_CIS: Attagene CIS-FACTORIAL HepG2 Assay for human Transforming Growth Factor (TGF) (AID 2282967); conditions: HepG2 Attagene CIS TGFb reporter, mRNA transcription; actives raise or lower the signal
How it was run: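 Endogenous TGFB1-linked transcription factor activity read as reporter mRNA via RT-PCR and capillary electrophoresis, 24 h after dosing transiently transfected HepG2 cells. Gain or loss of signal fitted relative to DMSO.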

Measured: AC50

Chain of Signal transducer and activator of transcription 3 (Homo sapiens) (P40763 whole entry, looked up): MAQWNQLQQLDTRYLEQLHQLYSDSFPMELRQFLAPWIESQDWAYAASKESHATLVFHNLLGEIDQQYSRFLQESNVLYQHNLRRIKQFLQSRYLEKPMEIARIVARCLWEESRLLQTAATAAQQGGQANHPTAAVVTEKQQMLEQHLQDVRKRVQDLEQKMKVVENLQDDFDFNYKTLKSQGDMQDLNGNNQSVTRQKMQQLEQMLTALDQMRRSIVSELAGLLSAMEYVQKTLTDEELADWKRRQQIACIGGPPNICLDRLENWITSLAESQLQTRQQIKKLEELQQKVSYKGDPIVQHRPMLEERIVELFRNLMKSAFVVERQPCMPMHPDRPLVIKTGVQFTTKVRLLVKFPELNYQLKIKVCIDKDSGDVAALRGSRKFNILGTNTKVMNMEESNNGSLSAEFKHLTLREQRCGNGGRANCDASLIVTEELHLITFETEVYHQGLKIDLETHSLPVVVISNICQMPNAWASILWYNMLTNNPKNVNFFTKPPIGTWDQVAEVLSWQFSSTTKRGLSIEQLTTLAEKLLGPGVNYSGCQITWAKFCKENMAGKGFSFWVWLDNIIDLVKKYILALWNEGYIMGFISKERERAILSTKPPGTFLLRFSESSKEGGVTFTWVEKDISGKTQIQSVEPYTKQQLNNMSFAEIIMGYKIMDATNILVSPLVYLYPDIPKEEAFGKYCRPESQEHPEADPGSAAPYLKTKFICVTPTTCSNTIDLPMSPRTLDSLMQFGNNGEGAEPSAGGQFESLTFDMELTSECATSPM
Chain of Transcription factor E2F1 (Homo sapiens) (Q01094 whole entry, looked up): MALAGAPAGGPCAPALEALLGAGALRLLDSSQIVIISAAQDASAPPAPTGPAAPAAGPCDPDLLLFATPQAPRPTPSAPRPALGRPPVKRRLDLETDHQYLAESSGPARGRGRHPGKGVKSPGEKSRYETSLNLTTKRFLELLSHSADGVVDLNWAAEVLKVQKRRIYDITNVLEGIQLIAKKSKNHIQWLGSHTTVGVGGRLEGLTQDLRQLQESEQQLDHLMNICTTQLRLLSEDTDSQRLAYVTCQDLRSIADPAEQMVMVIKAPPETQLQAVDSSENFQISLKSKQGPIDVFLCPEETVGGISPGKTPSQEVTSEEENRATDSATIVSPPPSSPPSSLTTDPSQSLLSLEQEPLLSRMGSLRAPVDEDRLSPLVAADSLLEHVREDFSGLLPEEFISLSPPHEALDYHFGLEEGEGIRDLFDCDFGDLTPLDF
Chain of Hepatocyte nuclear factor 3-beta (Homo sapiens) (Q9Y261 whole entry, looked up): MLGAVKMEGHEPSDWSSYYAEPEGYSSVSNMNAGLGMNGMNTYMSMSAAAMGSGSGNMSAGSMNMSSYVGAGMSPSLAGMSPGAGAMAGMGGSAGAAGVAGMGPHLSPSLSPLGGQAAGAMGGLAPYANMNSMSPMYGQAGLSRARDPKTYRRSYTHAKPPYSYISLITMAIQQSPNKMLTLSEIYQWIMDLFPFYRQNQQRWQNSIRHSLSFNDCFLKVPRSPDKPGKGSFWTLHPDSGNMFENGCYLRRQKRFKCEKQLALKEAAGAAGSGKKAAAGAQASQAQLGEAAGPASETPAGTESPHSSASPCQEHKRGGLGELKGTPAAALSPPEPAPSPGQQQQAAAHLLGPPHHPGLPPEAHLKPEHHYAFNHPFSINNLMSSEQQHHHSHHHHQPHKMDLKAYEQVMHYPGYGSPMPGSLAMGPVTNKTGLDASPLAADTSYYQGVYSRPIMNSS
Chain of Transcription factor Sp1 (Homo sapiens) (P08047 whole entry, looked up): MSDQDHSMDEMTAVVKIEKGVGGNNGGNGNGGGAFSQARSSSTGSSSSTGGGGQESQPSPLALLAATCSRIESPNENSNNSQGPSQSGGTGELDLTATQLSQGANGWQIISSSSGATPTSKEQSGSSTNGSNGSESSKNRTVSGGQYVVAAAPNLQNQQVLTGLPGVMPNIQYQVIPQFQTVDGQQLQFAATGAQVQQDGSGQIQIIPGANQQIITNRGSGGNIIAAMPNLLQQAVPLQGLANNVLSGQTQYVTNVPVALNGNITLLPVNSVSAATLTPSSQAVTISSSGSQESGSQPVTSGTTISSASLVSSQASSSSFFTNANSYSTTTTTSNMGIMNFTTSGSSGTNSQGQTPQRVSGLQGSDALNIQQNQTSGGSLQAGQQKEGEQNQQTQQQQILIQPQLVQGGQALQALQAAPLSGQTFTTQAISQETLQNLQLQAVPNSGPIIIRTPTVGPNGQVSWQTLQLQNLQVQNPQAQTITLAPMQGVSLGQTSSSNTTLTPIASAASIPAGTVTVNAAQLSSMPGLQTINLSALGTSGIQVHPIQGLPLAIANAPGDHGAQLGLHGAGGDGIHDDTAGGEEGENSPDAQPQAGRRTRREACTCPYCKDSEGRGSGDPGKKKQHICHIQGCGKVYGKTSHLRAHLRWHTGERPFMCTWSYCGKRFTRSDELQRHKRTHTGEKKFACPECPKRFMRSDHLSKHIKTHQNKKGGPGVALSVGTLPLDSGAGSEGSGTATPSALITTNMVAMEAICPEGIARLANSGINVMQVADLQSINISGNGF

S=c1[nH]c2ccccc2[nH]1
inactive: all assays above

CCCCCCCCCCCCCCCC[N+](C)(C)C
active: [1] 48.9 µM | [5] 24.2 µM | [6] 48.7 µM | [8] 100 µM | [11] 26.6 µM | [12] 25.5 µM | [13] 20.3 µM | [14] 100 µM | [19] 5.71 µM
inactive: all other assays above

ClC1=C(Cl)[C@]2(Cl)[C@@H]3[C@@H](Cl)[C@H](Cl)C[C@@H]3[C@@]1(Cl)C2(Cl)Cl
inactive: all assays above

CC(C)c1ccc(O)cc1
active: [2] 140 µM | [13] 33.6 µM | [19] 131 µM
inactive: all other assays above

CCCCNP(N)(N)=S
inactive: all assays above

O=C(NCNC(=O)NC1C(=O)NC(=O)N1CO)NC1C(=O)NC(=O)N1CO (stereo not given)
active: [20] 100 µM
inactive: all other assays above

[Cl][Sb]([Cl])[Cl]
active: [19] 186 µM
inactive: all other assays above

CN(C)CCC#N
inactive: all assays above

CCOC(=O)N(C)N=O
active: [13] 26.1 µM
inactive: all other assays above

O=C(O)CCl
inactive: all assays above

CC=Cc1ccc2c(c1)OCO2
active: [19] 80.8 µM | [20] 0.0749 µM
inactive: all other assays above

Nc1ccccc1
inactive: all assays above

COCC(=O)N(c1c(C)cccc1C)N1CCOC1=O
active: [13] 29.9 µM
inactive: all other assays above

c1cc(OCC2CO2)ccc1Cc1ccc(OCC2CO2)cc1 (stereo not given)
active: [1] 19.6 µM | [2] 48.3 µM | [3] 57.9 µM | [6] 53.2 µM | [13] 8.22 µM | [14] 33.4 µM | [15] 37.6 µM | [16] 33.4 µM | [17] 54.8 µM | [19] 35.2 µM
inactive: [4] | [5] | [7] | [8] | [9] | [10] | [11] | [12] | [18] | [20]
